Test results: PubChem BioAssay AID689 (Sanford-Burnham Center for Chemical Genomics, 2007)
About 80 (0.1%) of roughly 62,000 compounds were called active. Not all results are given here. Measured potencies and affinities stand elsewhere. A number with no mark means an inactive call. The rule behind the calls is not given here.

What follows are compounds tested against Ephrin type-A receptor 4 (Mus musculus) (UniProt Q03137) (assay: EphA4 ligand-binding antagonists – biochemical, colorimetric, mouse EphA4, primary screen (AID 689)). Settings: EphA4-AP binding to KYL peptide, pNPP A405, at 10 µM, stronger effect = higher value.
Ephrin type-A receptor 4 (Mus musculus), sequence (Q03137 whole entry, looked up): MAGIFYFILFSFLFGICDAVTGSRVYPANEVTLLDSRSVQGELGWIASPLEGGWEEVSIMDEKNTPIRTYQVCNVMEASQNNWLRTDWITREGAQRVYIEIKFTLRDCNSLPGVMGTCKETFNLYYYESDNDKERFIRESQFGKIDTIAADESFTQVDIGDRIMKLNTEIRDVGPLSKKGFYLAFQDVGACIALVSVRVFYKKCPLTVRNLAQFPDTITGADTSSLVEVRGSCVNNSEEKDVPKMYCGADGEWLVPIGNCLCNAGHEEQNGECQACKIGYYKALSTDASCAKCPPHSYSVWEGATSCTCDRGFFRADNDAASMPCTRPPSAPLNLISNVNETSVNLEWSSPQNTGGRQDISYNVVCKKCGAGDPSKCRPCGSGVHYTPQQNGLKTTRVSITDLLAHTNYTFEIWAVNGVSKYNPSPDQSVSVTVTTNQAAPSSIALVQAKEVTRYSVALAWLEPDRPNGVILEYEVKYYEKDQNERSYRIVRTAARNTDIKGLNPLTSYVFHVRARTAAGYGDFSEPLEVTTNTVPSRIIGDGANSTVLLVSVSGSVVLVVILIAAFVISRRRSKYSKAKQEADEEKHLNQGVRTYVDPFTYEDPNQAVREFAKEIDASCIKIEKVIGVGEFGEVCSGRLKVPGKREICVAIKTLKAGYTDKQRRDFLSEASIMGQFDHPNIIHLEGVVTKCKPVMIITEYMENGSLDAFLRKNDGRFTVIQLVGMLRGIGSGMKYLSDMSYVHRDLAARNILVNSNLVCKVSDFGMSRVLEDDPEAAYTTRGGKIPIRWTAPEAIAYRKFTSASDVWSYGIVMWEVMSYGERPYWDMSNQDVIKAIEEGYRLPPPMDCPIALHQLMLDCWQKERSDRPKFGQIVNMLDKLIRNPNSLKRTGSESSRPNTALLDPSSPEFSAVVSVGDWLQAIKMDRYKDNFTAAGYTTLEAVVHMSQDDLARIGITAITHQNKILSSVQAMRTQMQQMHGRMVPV

Compound	inhibition
CCOC(=O)C1CCN(CCC(=O)Nc2cccc(Cl)c2)CC1	-3.9%
O=C(Cc1cccs1)Nc1nnc(Cc2ccc(F)cc2)s1	-11.3%
COc1ccc(Cc2nnc(NC(=O)c3cccs3)s2)cc1	-1.1%
O=C(NCCCN1CCOCC1)c1cccc(Cl)c1	-2.3% [this sample at 5 µg/mL]
O=C(COc1ccc(Cl)cc1Cl)Nc1ccc(NC(=O)COc2ccc(Cl)cc2Cl)cc1	-4.1% [this sample at 5 µg/mL]
O=C(c1ccccc1[N+](=O)[O-])N1CCN(C/C=C/c2ccccc2)CC1	-10.3% [this sample at 5 µg/mL]
CCOc1cc(/C=C2/SC(=S)N(CC)C2=O)ccc1OCc1ccccc1Cl	5% [this sample at 5 µg/mL]
CCn1c2ccccc2c2nc3ccccc3nc21	40.1%
Cn1c2ccc(Cl)cc2c2nc3ccccc3nc21	-1.5%
Cc1cc(NC(=O)CSc2nnc(C3COc4ccccc4O3)o2)no1 (stereo not drawn)	-5.5%
N#CC1=C(N)C(C#N)(C#N)C(c2cccnc2)C2CCCC=C12 (stereo not drawn)	-10%
O=C1/C(=C/C=C/c2ccccc2)SC(=S)N1c1cccc(C(F)(F)F)c1	3.3% [this sample at 5 µg/mL]
COC(=O)CN1C(=O)/C(=C\C=C\c2ccccc2)SC1=S	7.7% [this sample at 5 µg/mL]
CCOCCCNc1nc2c(C)cccn2c(=O)c1/C=C1\SC(=S)N(CC(C)C)C1=O	-4.7%
CCCN1C(=O)/C(=C/c2c(NCCCOC(C)C)nc3c(C)cccn3c2=O)SC1=S	38.4%
COc1ccc(/C=C/C(=O)CC(=O)C(Cl)(Cl)Cl)cc1	5.9% [this sample at 5 µg/mL]
Cc1c(C(=O)Nc2nccs2)sc2nc(-c3cccs3)cc(C(F)(F)F)c12	33%
Cc1nnc(NC(=O)c2sc3nc(-c4cccs4)cc(C(F)(F)F)c3c2N)s1	3.5%
CC(=O)c1cccc(NS(=O)(=O)c2cc(OCC(N)=O)c(C)cc2Cl)c1	-4%
CCOC(=O)C1=C(C)N(CCOC)C(=O)/C1=C\c1sccc1C	-1.6% [this sample at 5 µg/mL]
Cc1cc(OCC(=O)O/N=C(\N)Cc2cccs2)ccc1Br	-4.6%
CCSc1nnc(NC(=O)C(C)C)s1	-5.3%
CCSc1nnc(NC(=O)C(CC)(C(F)(F)F)C(F)(F)F)s1	-7.4%
Clc1ccc(CN2CCN(/N=C/c3ccc(Cl)c(Cl)c3)CC2)cc1	6% [this sample at 5 µg/mL]
Cn1nnnc1SCC(=O)c1ccco1	23.3%
Cc1ccc2nc(CSc3nc(C)cc(C)c3C#N)[nH]c2c1	5.6%
Cc1cccc(NC2=Nc3ccccc3N3C2=Nc2c(c(C)nn2-c2ccccc2)C3c2ccc(O)c(O)c2)c1 (stereo not drawn)	37%

Compound	inhibition
Cc1ccc(NC2=Nc3ccccc3N3C2=Nc2c(c(C)nn2-c2ccccc2)C3c2ccc(O)c(O)c2)cc1 (stereo not drawn)	27.8%
Cc1nn(-c2ccccc2)c2c1C(c1ccc(O)c(O)c1)N1C(=N2)C(Nc2ccccc2)=Nc2ccccc21 (stereo not drawn)	23.4%
Cc1ccc(N2C(=O)c3n[nH]c(C)c3C2c2cccnc2)cc1 (stereo not drawn)	-11.4%
CCCOc1nc2c(c(=O)n(C)c(=O)n2C)n1CCC	-3.5%
CC(=O)c1c(C)n(-c2ccccc2)c2ccc(OCC(O)CN3CCOCC3)cc12 (stereo not drawn)	-25.3%
Cn1c(=O)n(C)c2cc(S(=O)(=O)NCc3ccco3)ccc21	-8%
N#CC(c1ccc(O)cc1)N1CCCCC1 (stereo not drawn)	0.9%
Cc1ccc(NC(=O)N2CCC(C(=O)NCC(C)C)CC2)cc1	-0.8%
CC(C)OCCCNC(=O)C1CCC(=O)N1C(C)C (stereo not drawn)	-3.7%
CCc1ccc(S(=O)(=O)Nc2cc(Br)c(O)c3ccccc23)cc1	2.2% [this sample at 5 µg/mL]
COc1ccc(S(=O)(=O)Nc2ccc(NS(=O)(=O)c3ccc(OC)cc3)c3ccccc23)cc1	-1.5% [this sample at 5 µg/mL]
Cc1ccc(S(=O)(=O)Oc2cccc(N3C(=O)C4CC=CCC4C3=O)c2)cc1 (stereo not drawn)	-10.4%
CCN(CC(=O)Nc1ccc2c(c1)OCCO2)c1ccc(S(=O)(=O)N2CCOCC2)cn1	-6.5%
O=C(Cc1cccs1)N1CCN(c2cccc(Cl)c2)CC1	11.4% [this sample at 5 µg/mL]
COc1ccc(C2CC(=O)N3CN(c4ccccc4F)CSC3=C2C#N)cc1OC (stereo not drawn)	-4.9%
COc1cccc(C2CC(=O)N3CN(c4ccccc4F)CSC3=C2C#N)c1 (stereo not drawn)	12.3%
CCOC(=O)c1c(NC(=S)Nc2ccccc2)sc2c1CCCCC2	1.6%
CCOC(=O)c1c(NC(=S)Nc2ccccc2)sc2c1CCN(CC)C2	0.4%
Cc1ccc2[nH]c(=O)c(CN(CCCN3CCOCC3)C(=O)NC3CCCCC3)cc2c1	-12%
COc1ccccc1Cc1noc(C(C)(C)NC(=O)c2ccccc2)n1	9%
CN(C)CCCNC(=O)CC(c1ccc(F)cc1)c1ccco1 (stereo not drawn)	-15.3%
CCOC(=O)C1=C(c2ccccc2)N=c2s/c(=C\c3ccc(O)c(OC)c3)c(=O)n2C1c1ccc(OC)cc1 (stereo not drawn)	7.7% [this sample at 5 µg/mL]
CCOC(=O)C1=C(c2ccccc2)N=c2s/c(=C\c3ccc(O)cc3)c(=O)n2C1c1cccs1 (stereo not drawn)	23.9%
O=C(O)CCC(=O)NCCn1c(-c2ccccc2)csc1=Nc1ccccc1	-2.4%
CCOc1ccc(-c2nn(-c3ccccc3)cc2/C=C2\SC(=S)N(CCOC)C2=O)cc1	24.2% [this sample at 5 µg/mL]
O=C1/C(=C\c2cccnc2)SC(=S)N1C1CCS(=O)(=O)C1 (stereo not drawn)	1.1%
